This is an account of results in the supplement of paper PMC3334620.

Whole data set: some 33,000 sequences, median “E-score (-0.5 to 0.5)” near -8e-05, cut for the highest 2% near 0.23. Many of the other results were omitted from the sample, so the highest values are more common in it than they were.

The experiment deals with T1, Nrg2 (UniProt P38082).
T1 sequence: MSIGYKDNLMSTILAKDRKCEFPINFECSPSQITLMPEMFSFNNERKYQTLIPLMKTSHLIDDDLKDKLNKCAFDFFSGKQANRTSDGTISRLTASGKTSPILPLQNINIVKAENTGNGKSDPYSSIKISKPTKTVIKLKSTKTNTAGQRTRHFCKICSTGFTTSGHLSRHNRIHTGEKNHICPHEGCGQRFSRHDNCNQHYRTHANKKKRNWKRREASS
Put plainly: PBM E-score (8-mer binding enrichment) (E-score (-0.5 to 0.5)); higher = stronger / more preferred TF binding. The note with it: protein concentration: 100 nM; construct: GST-full length. The gist of the method:
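The E-score, a modified Wilcoxon-Mann-Whitney statistic, was computed by the Universal PBM Analysis Suite for every ungapped eight-base word pooled with its reverse complement. Scans behind it were normalised with masliner after bound GST-tagged yeast transcription factors were detected with fluorescent anti-GST. The proteins, at about 100-200 nM, had been applied to universal all-10-mer Agilent arrays made double-stranded by primer extension.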
As to CGGGCCCA, the “PBM E-score” value was -0.128. As to CCATAGTA, the “PBM E-score” value is 0.0238. To AACCGCAA belongs 0.185; to CTTTCCAA, -0.0143. To AACGCGCG belongs 0.319; to CAAAAAAA, 0.245; to ATTTCGCC, 0.0633. To AGATCTAT belongs -0.0448. Turning to GCAACTAA, the “PBM E-score” value worked out at 0.288. Next, CAGTATGG: 0.0291; ACCCTTAT: 0.28. Regarding CCGCGCCG, the “PBM E-score” value was -0.0754. With GCGCACGA, the “PBM E-score” value worked out at 0.238.

On to CCCCTGCA, for which the “PBM E-score” value turned out to be -0.00126. To AATATTAC belongs 0.14; to AAGATCTT, -0.0257. To GTATGACA belongs -0.0684. Next, TGCGCGCA: 0.211; TCGTTGAA: -0.0977; CAGCTCAC: -0.161. As for GGTGCAAC, the “PBM E-score” value worked out at -0.13. Next, AAATAGAT: 0.27; TGAATTAA: 0.273.

Regarding AGGGGCAT, the “PBM E-score” value worked out at 0.00378. For the sequence TCAGTGCA, the “PBM E-score” value is 0.0253.

Take CCTTGCTC: the “PBM E-score” value stood at 0.0643. To ACAGCTCC belongs -0.0601. To ATATTATG belongs 0.304; to AGACCCTA, 0.148. To AAGACCCT belongs 0.291; to AACACGAC, 0.0492.

Take AATGGGGA: the “PBM E-score” value is 0.0109. Next, ATTTAGTA: 0.274; CTTGCGAC: -0.142. TAGACCAA: the “PBM E-score” value was 0.121. Next, ACCGTTAC: -0.118; ACTAGGAA: -0.094. Next, CGAGCGAG: 0.249. To TCCCTGCA belongs 0.25.

With ACAGGGGC, the “PBM E-score” value was 0.0717. To AACCTGGG belongs -0.131; to GTTATAAA, 0.0259. Regarding ACACTCTC, the “PBM E-score” value amounted to 0.104. Consider AACAATCC, for which the “PBM E-score” value stood at 0.241. Next, CGGCTTGA: -0.0482.

Take CCAGTTTC: the “PBM E-score” value was 0.0541. Next, AAAAACTT: -0.148. To CAAACTCC belongs 0.0622; to CGACCAAA, 0.222; to AATATTAG, 0.256. With ACGGTCGC, the “PBM E-score” value came to -0.131. To GTCTCTCA belongs -0.0103; to ATATCGCC, 0.0573. To AGTGCAAG belongs 0.156; to CTATACTA, 0.111; to AGCATGCA, 0.00231. On to AAGATACA, for which the “PBM E-score” value turned out to be 0.171. To CATAAATA belongs 0.046.

Turning to GGAATAAC, the “PBM E-score” value was 0.132. Next, GACCAGTA: -0.174. To AGTTTGAC belongs -0.104.

Turning to CAGGGGCC, the “PBM E-score” value was 0.191. On to AAAAATTG, for which the “PBM E-score” value was -0.095. Next, CCCCCTCA: -0.379; CAATTCGG: 0.0993. Next, ACGAACGC: 0.267. To CCTAACGA belongs -0.038; to CTGGTGCC, -0.212.

On to ATGCGACA, for which the “PBM E-score” value stood at 0.0603. To ATCCCGCA belongs 0.08; to CTTATTCA, -0.00255; to CGCATTCA, 0.0356.

As for AATGAAGA, the “PBM E-score” value is 0.14. On to CTCGGCAC, for which the “PBM E-score” value is 0.0273. To GACATACA belongs 0.246. For CGGCTTGC, the “PBM E-score” value stood at 0.237. Next, GAAGGGTC: 0.0665; ACCAGGGA: 0.122; CAGGGGTA: 0.166.

In the case of ATCCGAAG, the “PBM E-score” value is -0.0314. Next, ATGAATGG: 0.339; AAGGTAGG: 0.00624. Next, ATCTCTCC: 0.0215; AACATAAA: -0.0006. Regarding CGCCCTAA, the “PBM E-score” value was -0.171. To AGTGAAAG belongs -0.0491; to GAAGGAAA, -0.238. Next, GGTTGCAA: 0.111; ACCGATAC: -0.00076; CCAGGGGC: 0.0624.

Turning to AATGGAAT, the “PBM E-score” value was 0.241. To ATTAAACC belongs 0.199.

Take AAGCGCTA: the “PBM E-score” value was 0.0465.

For ACTAAGAA, the “PBM E-score” value is 0.221. Next, ATTCGGGC: -0.044. To ACCTGACC belongs -0.197; to CTTAAAAC, 0.0325; to GCTGAAAC, -0.139. To ACACTAGC belongs -0.00995; to ATGATGAA, 0.31; to ATATGGAC, 0.0806.

Take ACAGGGTA: the “PBM E-score” value was determined as 0.349. Take CGATATAG: the “PBM E-score” value was 0.14. Next, GTAAGATA: 0.0912; ATCCCGCC: 0.0743; ACCCTTCT: -0.104.
